High-throughput results (PubChem)
Jurkat NFkB inh: inhibitors of induced NF-kB luciferase reporter, primary screen, TCR NF-kB activation inhibitor project, cell-based, luminescence, uHTS. Jurkat, PMA/ionomycin-induced NF-kB luciferase reporter. inhibition, % at 4 µM. hit rate 0.53% among 330,000. AID 435003, 2010; in the data active = inhibition above about 50%
Gli-Sufu block: Gli-Sufu pathway antagonists, primary screen, luciferase luminescence, Sufu-KO-LIGHT cells, uHTS. AID 588413, 2011. hit rate 0.74% among 340,000. Sufu-KO-LIGHT fibroblasts, Gli luciferase reporter luminescence. inhibition, % at 5 µM;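 active = inhibition above about 55%, limit read from the data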;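 also: 0% = DMSO-treated cells and 100% = wells with medium but no cells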
Beta cell apopt: inhibitors of cytokine-induced beta cell apoptosis, primary screen, luminescence; INS-1E cytokine-induced death, ATP luminescence, 48 h; percent of positive-control rescue, neutral wells zero; hit rate 0.8% among 300,000; AID 435005, 2010; protection from apoptosis, % (test concentration not listed);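 active = Every replicate reaches about 75%, or at least half do and their mean reaches it too, limit read from the data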;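 also: 0% = cytokine-treated negative control wells and 100% = positive control rescue; higher means more ATP so stronger rescue from cytokine killing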
697 NFkB inh: inhibitors of PMA/ionomycin-induced NF-kB reporter, 697 cells, primary screen, B-cell NF-kB inhibitor project, cell-based, luminescence, uHTS. inhibition, % at 4 µM. 697 B-cell NF-kB luciferase reporter, 16 h. hit rate 0.33% among 330,000. AID 435022, 2010; in the data active = inhibition above about 35%
Gli-Sufu confirm: Gli-SUFU pathway antagonists, confirmation, single concentration, luciferase luminescence, Sufu-KO-LIGHT cells. shares compounds with Gli-Sufu block. Gli luciferase reporter. inhibition, % at 5 µM. hit rate 40% among 2,500. AID 602428, 2012;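 active = mean inhibition at 5 µM reaching about 45%, limit read from the data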;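 also: plate controls were DMSO-treated cells for no effect and wells lacking cells for full effect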
Gli cytotox: cytotoxicity in Sufu-KO-LIGHT cells, confirmation, cytotoxicity control for Gli-SUFU antagonist project, cell-based, ATP luminescence, single concentration | cytotoxicity, % at 5 µM | hit rate 32% among 2,500 | shares compounds with Gli-Sufu block;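 active = mean cytotoxicity at 5 µM above about 25%, limit read from the data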;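 also: cells exposed to compound overnight for roughly 16 to 18 hours; plate controls were DMSO wells with cells for no effect and medium without cells for full effect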
Wnt3a counter: Wnt3a reporter signal inhibition, confirmation, counter-screen for Gli-SUFU antagonist project, Wnt-LIGHT cells, luminescence, single concentration; AID 651995, 2013; Wnt3a-driven luciferase reporter; hit rate 20% among 2,500; shares compounds with Gli-Sufu block; inhibition, % at 6.25 µM;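 active = mean inhibition above about 25%, limit read from the data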
Starred values were filed as active, the others as inactive; . = not tested or not shown. Shown are actives, neighbours in structure and some others; about 1.8% of the full set was active somewhere.

SMILES	Jurkat NFkB inh	Gli-Sufu block	Beta cell apopt	697 NFkB inh	Gli-Sufu confirm	Gli cytotox	Wnt3a counter
Cc1ccc2c(C)c(C(=O)NCc3ccc(S(N)(=O)=O)cc3)oc2c1C	2	59*	6	-2	28	7	12
CC(C)N=C(NS(=O)(=O)c1cccs1)c1ccccc1	-8	2	-9	-46	.	.	.
CN(C(=O)CN1C(=O)NC2(CCc3ccccc32)C1=O)C1CCS(=O)(=O)C1 (stereo not drawn)	0	-1	-2	-26	.	.	.
CN1CCN(C2=Cc3ccccc3Sc3cc(F)c(Cl)cc32)CC1	-11	54	5	-16	23	0	-34
COCCN(C(=O)COC(=O)C1CCC(C(C)(C)C)CC1)c1c(N)n(Cc2ccccc2)c(=O)[nH]c1=O (stereo not drawn)	-9	72*	106*	10	81*	28*	8
Cc1cccc[n+]1CC(=O)/C=C1\N(C)c2ccccc2C1(C)C	43	63*	14	2	61*	24	31*
Cc1ccccc1CSc1nc2[nH]ncc2c(=O)[nH]1	-4	-14	-5	13	.	.	.
O=C(OCC12CC3CC(CC(C3)C1)C2)c1ccc(NCc2cc(O)ccc2O)cc1	.	78*	.	.	68*	38*	66*
O=C(NCCN1CCOCC1)c1cc(-c2ccc(Br)cc2)on1	4	-3	-10	18	.	.	.
Oc1ccccc1C1=Nc2ccccc2N=C(c2ccco2)C1	8	1	33	-2	.	.	.
CCCc1cc(=O)oc2cc(C)cc(OCC(=O)N3CCC(C(=O)O)CC3)c12	4	55	.	11	19	-3	12
Cc1ccc(C2CC(C(F)(F)F)n3nc(C(=O)NCc4c(C)nn(C)c4C)c(Cl)c3N2)cc1 (stereo not drawn)	36	54	28	-29	54*	32*	11
O=C(CCNC(=O)C1CCN(S(=O)(=O)c2ccc(F)cc2)CC1)NCc1ccc(Cl)cc1	-9	61*	-4	15	13	11	-10
c1ccc(Cn2c(-c3ccccc3)c[n+]3c2SCCC3)cc1	-16	70*	14	-17	67*	37*	11
O=C(Cc1cccs1)N/N=C/c1ccccc1	-4	-29	-4	-1	.	.	.
C#CCOc1ccc(C2C3=C(COC3=O)Nc3cc4c(cc32)OCO4)cc1OC (stereo not drawn)	.	-19	.	.	.	.	.
Cc1cc(C(=O)N2CCCC(N3CCN(c4ccccc4C)CC3)C2)nc(C)n1 (stereo not drawn)	10	21	-2	3	.	.	.
Cc1nn(C(C)(C)C)c(OC(=O)c2cccs2)c1Sc1ccccc1	15	11	3	14	.	.	.
OCCC1CN(Cc2cc(F)ccc2F)CCN1CCCc1ccccc1 (stereo not drawn)	-3	53	-3	-23	13	18	-40
CN(C)S(=O)(=O)c1cccc(-c2nn(-c3ccccc3)cc2/C=C(/C#N)C(=O)NCc2ccco2)c1	-18	83*	4	-6	30	8	14
O=c1cc(CSc2nnc(-c3cccs3)n2Cc2ccccc2)nc2sc3ccccc3n12	31	62*	68	-60	57*	33*	37*
NC(=S)N/N=C/c1cccc(O)c1O	24	82*	41	-108	31	4	-19
Fc1cccc(NC(=S)NC2CCCCCCC2)c1	-21	-3	6	-25	.	.	.
Clc1cccc(CN2C3=NCCCN3c3ccccc32)c1	12	56*	0	-14	19	24	-38
O=C(Cc1c(Cl)cccc1Cl)Nc1ccncc1Cl	8	8	3	-32	.	.	.
